This is an account of results in PubChem BioAssay.

The structures appear in SMILES notation. Calls of active or inactive are those of the source. Unless noted, the rule behind the calls is not given here.

Assay [1] in a line: compounds binding Alexa647 anti-His antibody – biochemical, small-molecule microarray, 635 nm fluorescence, artefact control for SMM control protein annotation, primary screen (AID 1128).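 Note: score merges feature fluorescence with signal-to-noise for each printed compound spot.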 As to conditions: higher = more signal.
In assay [2] the test system is Human papillomavirus type 1a E7 protein (residues 1-88). The assay is described as follows: HPV1a E7 small-molecule binders, primary screen, biochemical, small-molecule microarray, residues 1-88, 635 nm (AID 1129). As to conditions: small-molecule microarray binding, fluorescence 635 nm; higher = more signal.
Assay [3] has as its target Focal adhesion kinase 1 (Homo sapiens) (UniProt Q05397). The assay is described as follows: PTK2 protein binding on printed compound slides – biochemical, small-molecule microarray, 635/667 nm fluorescence, BSA, DTT, primary screen (AID 1130).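 Note: composite of spot emission at 667 nm and signal to noise over triplicate slides.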 Particulars: 635 nm fluorescence, higher = more signal.
Assay [4] concerns Fibrinogen (Alexa647-labelled). Briefly: Alexa647-fibrinogen binding to printed small molecules – biochemical, small-molecule microarray, 635/667 nm fluorescence, artefact control for SMM control-protein annotation, profiling panel (AID 1131).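 Note: z-score merges 667 nm fluorescence with per-spot signal-to-noise over triplicate slides.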 As to conditions: fibrinogen-A647 binding fluorescence, higher = more signal.
Assay [5] concerns the target Follistatin (Homo sapiens) (UniProt P19883). The assay is described as follows: FST protein binding to printed compounds – biochemical, small-molecule microarray, 635/667 nm fluorescence, primary screen (AID 1132). Particulars: 635 nm fluorescence, higher = more signal.
The target of assay [6] is Fibroblast growth factor 2 (Homo sapiens) (UniProt P09038). Briefly: basic fibroblast growth factor binding to printed compounds – biochemical, small-molecule microarray, 635/667 nm fluorescence, primary screen (AID 1133). As to conditions: FGF2, fluorescence 635/667, higher = more signal.
Chain of Fibroblast growth factor 2 (Homo sapiens) (P09038 whole entry, looked up): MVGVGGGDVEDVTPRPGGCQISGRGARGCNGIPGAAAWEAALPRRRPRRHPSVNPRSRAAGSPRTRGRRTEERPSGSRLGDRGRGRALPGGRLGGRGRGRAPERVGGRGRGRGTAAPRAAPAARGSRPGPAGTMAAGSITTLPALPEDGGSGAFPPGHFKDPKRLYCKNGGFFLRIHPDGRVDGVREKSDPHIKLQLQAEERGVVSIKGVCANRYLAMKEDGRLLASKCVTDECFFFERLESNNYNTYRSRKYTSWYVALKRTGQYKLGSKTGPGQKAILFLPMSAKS
Assay [7] can be described thus: JC-1 mitochondrial potential readout, lung cancer cells – cell-based, A549, JC-1 fluorescence, basal, 24 h, 100 nL, profiling panel (AID 1138).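 Note: A549 lung adenocarcinoma cells under basal conditions with no added stimulus; test concentration not given here.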 As to conditions: higher = more signal.
Another assay has as its system Lefty1. Briefly: Lefty1 protein binding to printed compounds – biochemical, small-molecule microarray, 635/667 nm fluorescence, primary screen (AID 1139). Particulars: fluorescence 635/667, higher = more signal.
Assay [8] concerns wheat germ agglutinin (Triticum aestivum), Alexa647-labelled. Briefly: Alexa647-WGA lectin binding to printed small molecules – biochemical, small-molecule microarray, 635/667 nm fluorescence, artefact control for SMM control-protein annotation, profiling panel (AID 1140).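 Note: score merges 667 nm feature emission with signal to noise over triplicate slides.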 Particulars: WGA-A647 binding, 635 nm fluorescence, higher = more signal.
Assay [9] has as its target Luciferin 4-monooxygenase (Photinus pyralis) (UniProt P08659). Briefly: inhibition of purified Photinus pyralis luciferase – biochemical, luminescence, purified enzyme, 2006 set, primary screen (AID 1141).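 Note: cell-free assay with purified firefly luciferase at 100 ng per well in PBS; test concentration not given here.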 As to conditions: purified firefly luciferase, SteadyGlo luminescence, 30 min; higher = more signal, called active from +8 up or from −8 down.
Assay [10] has as its system Wnt5a (protein binding on small-molecule microarray). The assay is described as follows: small molecules binding Wnt5a protein – biophysical, small-molecule microarray, 635/667 nm fluorescence, primary screen (AID 1142).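 Note: fluorescence read at 667 nm with signal to noise per printed feature.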 Particulars: 635 nm fluorescence, higher = more signal.
Assay [11] is described as follows: ATP-based viability of Huh7 replicon cells – cell-based, CellTiter-Glo luminescence, basal, 48 h, cytotoxicity control for HCV replication inhibitor project, primary screen (AID 1143).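 Note: Huh7 hepatoma cells carrying a hepatitis C replication reporter with no stimulus; test concentration not given here.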 Particulars: higher = more signal, called active from +8 up or from −8 down. (In general: Replicon systems follow genome replication, usually without infectious particles.)
Assay [12] can be described thus: Pseudomonas biofilm growth suppression – PAO1 strain, BacTiter-Glo luminescence, LB-PBS, primary screen (AID 1144). As to conditions: P. aeruginosa PAO1 biofilm, 12 h, higher = more signal.
Assay [13] in a line: basal CRE-LacZ reporter activity in PC12 – cell-based, unstimulated, primary screen (AID 1145). As to conditions: no forskolin, luminescence, 4.5 h, higher = more signal, called active from +8 up or from −8 down.
Assay [14] is described as follows: forskolin-driven CRE-LacZ activity in PC12 – cell-based, CRE-LacZ reporter, forskolin-stimulated, primary screen (AID 1146).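 Note: PC12 cells with 6xCRE LacZ reporter stimulated by forskolin 10 µM; beta-galactosidase reporter signal reflecting CREB driven transcription.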 As to conditions: luminescence, 4.5 h, higher = more signal, called active from +8 up or from −8 down.
Assay [15] has as its target Streptavidin (Streptomyces avidinii) (UniProt P22629). The assay is described as follows: compounds binding control protein streptavidin – biophysical, small-molecule microarray, 635/667 nm fluorescence, artefact control for SMM compound annotation, primary screen (AID 1147).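 Note: signal reflects streptavidin binding to arrayed compounds as a control protein.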 As to conditions: higher = more signal.
Assay [16] can be described thus: probe aInhba binding on compound microarray – biochemical, small-molecule microarray, 635/667 nm fluorescence, primary screen (AID 1148).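 Note: score merges 667nm spot fluorescence with signal-to-noise for antibody binding to printed compounds.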 As to conditions: higher = more signal.
Assay [17] concerns the target Torsin-1A (Homo sapiens) (UniProt O14656). Briefly: TOR1A wild-type binding on microarray – cell lysate, small-molecule microarray, lysate, 635/667 nm, primary screen (AID 1149). Particulars: COS7 hTOR1A-WT lysate, 635 nm fluorescence, higher = more signal.
For assay [18] the target is unchanged. Briefly: torsin A mutant lysate binding on microarrays – cell lysate, small-molecule microarray, COS7 lysate, 635/667 nm fluorescence, primary screen (AID 1150).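 Note: score pools 667 nm emission and signal to noise measuring lysate protein binding.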 As to conditions: COS7 hTOR1A mutant lysate, 635 nm fluorescence, higher = more signal.
The test system of assay [19] is Sonic hedgehog protein (Shh). The assay is described as follows: Sonic hedgehog microarray binding compounds – biochemical, small-molecule microarray, 635/667 nm fluorescence, primary screen (AID 1151).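 Note: Shh protein binding to compounds spotted on small-molecule microarray slides; score combines spot fluorescence intensity with signal-to-noise across triplicate slides.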 Particulars: 635 nm fluorescence, higher = more signal.

Chain of Follistatin (Homo sapiens) (P19883 whole entry, looked up): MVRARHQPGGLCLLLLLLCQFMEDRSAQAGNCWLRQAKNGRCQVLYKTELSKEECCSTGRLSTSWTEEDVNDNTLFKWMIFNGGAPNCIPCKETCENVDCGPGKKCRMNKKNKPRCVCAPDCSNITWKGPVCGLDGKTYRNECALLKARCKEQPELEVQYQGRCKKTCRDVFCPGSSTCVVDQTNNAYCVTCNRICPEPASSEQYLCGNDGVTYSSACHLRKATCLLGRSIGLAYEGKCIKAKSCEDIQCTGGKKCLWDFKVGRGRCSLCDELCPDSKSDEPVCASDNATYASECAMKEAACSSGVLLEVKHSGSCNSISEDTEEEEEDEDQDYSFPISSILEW
Chain of Luciferin 4-monooxygenase (Photinus pyralis) (P08659 whole entry, looked up): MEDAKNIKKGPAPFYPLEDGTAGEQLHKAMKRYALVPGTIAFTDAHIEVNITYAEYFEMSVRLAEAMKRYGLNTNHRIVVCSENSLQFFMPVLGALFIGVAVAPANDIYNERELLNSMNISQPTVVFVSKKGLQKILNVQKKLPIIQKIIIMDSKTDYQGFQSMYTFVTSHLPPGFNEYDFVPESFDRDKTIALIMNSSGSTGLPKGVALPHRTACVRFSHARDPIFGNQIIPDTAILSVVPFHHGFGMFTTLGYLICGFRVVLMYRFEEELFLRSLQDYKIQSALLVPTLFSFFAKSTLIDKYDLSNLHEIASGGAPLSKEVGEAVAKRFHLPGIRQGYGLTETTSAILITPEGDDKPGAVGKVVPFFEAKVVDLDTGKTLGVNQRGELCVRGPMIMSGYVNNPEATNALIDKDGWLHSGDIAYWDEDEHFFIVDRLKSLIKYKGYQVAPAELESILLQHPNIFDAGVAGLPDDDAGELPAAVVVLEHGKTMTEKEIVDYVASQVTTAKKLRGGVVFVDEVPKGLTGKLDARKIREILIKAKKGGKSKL
Chain of Focal adhesion kinase 1 (Homo sapiens) (Q05397 whole entry, looked up): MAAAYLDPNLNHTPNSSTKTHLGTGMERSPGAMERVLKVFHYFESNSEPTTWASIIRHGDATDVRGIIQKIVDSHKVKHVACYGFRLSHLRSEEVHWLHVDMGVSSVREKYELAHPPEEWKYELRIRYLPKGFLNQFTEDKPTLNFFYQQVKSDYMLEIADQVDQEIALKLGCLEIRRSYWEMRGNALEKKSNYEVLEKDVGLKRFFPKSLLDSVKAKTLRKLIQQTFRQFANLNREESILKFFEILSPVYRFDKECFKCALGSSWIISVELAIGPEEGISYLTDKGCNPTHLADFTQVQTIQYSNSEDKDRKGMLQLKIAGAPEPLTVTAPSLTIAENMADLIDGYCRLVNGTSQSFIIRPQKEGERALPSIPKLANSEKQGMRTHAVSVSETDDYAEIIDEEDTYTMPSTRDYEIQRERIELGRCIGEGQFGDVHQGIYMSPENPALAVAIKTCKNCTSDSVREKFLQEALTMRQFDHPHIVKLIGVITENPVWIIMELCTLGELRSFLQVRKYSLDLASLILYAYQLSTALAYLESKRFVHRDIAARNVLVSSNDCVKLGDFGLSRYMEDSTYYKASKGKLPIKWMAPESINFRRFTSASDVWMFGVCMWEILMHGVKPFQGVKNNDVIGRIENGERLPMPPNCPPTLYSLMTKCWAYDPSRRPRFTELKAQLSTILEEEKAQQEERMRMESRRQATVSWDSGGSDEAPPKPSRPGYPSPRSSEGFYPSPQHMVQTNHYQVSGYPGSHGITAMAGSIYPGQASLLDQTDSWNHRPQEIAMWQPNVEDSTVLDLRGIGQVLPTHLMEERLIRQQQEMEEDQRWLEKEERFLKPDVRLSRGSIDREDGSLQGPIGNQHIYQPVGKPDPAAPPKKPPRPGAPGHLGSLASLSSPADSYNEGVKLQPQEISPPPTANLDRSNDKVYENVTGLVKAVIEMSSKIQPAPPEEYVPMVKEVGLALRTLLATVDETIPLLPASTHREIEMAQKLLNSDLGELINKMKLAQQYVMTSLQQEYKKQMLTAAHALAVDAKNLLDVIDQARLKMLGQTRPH
Chain of Torsin-1A (Homo sapiens) (O14656 whole entry, looked up): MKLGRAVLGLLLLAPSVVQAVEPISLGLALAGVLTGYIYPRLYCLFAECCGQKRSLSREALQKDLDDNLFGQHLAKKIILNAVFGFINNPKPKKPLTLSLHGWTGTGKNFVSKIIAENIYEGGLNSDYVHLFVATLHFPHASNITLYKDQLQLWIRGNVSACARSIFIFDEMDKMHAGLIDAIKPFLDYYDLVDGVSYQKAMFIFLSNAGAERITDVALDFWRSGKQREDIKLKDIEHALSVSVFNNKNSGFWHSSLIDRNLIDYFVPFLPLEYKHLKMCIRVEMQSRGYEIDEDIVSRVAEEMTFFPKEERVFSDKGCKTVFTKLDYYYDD
Chain of Streptavidin (Streptomyces avidinii) (P22629 whole entry, looked up): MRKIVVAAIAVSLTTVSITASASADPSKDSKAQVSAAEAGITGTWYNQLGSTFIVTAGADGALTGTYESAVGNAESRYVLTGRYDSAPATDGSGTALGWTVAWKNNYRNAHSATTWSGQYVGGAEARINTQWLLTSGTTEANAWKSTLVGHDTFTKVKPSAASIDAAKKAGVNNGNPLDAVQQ

Turning to `O=C1OCCC=C[C@H]2OC34C=CCN(c5ccc(Cl)cc5)C(=O)[C@H]3N(CCCCCCO)C(=O)[C@@H]4C12` (stereo not given in full), the composite z-score in assay [1] was -0.6; in assay [2] it was -0.611; in assay [3], -0.469; in assay [4], -1.17; in assay [5] it was -0.841; in assay [6], -1.12. Besides, the composite z-score in the assay on Lefty1 is -0.831; in [8], -0.533; in [10] it was -0.365; in assay [15] it was -0.985; in [16], 0.0333; in the assay with Torsin-1A (Homo sapiens) [17] it was 0.132. The composite z-score with Torsin-1A (Homo sapiens) [18] is -0.175; in [19] it was -0.341. Moreover, the z-score in [7] was 2.21; in [9], -1.65 (inactive); in assay [11] it was -0.352 (inactive); in [12], 0.358 (inactive); in assay [13], 0.0645 (inactive); in assay [14], -1.34 (inactive).

For `CCOC(=O)C1=C[C@@H](C(C)(C)C)N(S(=O)(=O)c2ccc(C)cc2)[C@H]1c1ccc(C)cc1`, the composite z-score in assay [1] was 0.505; in assay [2], 1.16; in [3], -0.115; in assay [4] it was 0.958; in [5] it was 1.29; in assay [6], 0.949. In addition, the composite z-score in the assay with Lefty1 is 1.12; in [8] it was 0.764; in assay [10], 0.514; in assay [15] it was 1.35; in [16] it was 0.0857; in the assay with Torsin-1A (Homo sapiens) [17], 0.392. The composite z-score with Torsin-1A (Homo sapiens) [18] is 0.361; in [19] it was 1.7. The z-score was 4.52 in assay [7]; 0.715 (inactive) in [9]; -5 (inactive) in [11]; 0.311 (inactive) in assay [12]; -0.0137 (inactive) in assay [13]; -0.1 (inactive) in [14].

Take `COCCOC(=O)N1C(=O)[C@@]2(c3cc(C#CCNC(N)=O)ccc31)[C@H](c1ccc(OCCO)cc1)N1[C@H](c3ccccc3)[C@H](c3ccccc3)OC(=O)[C@H]1[C@@H]2C(=O)NC[C@H](O)c1ccccc1`: the composite z-score in assay [1] was 0.626; in assay [2], 0.984; in assay [3] it was 0.445; in assay [4] it was 0.942; in assay [5] it was 1.37; in assay [6] it was 1. For the same molecule, the composite z-score came out at 1.16 in the assay on Lefty1; 0.768 in [8]; 0.423 in assay [10]; 0.904 in assay [15]; 0.111 in assay [16]; 0.367 in the assay with Torsin-1A (Homo sapiens) [17]. Also, the composite z-score was determined as 0.792 with Torsin-1A (Homo sapiens) [18] and 1.27 in assay [19]. Moreover, the z-score was -1.19 in [7]; 0.0945 (inactive) in assay [9]; -0.441 (inactive) in [11]; -0.498 (inactive) in [12]; -1.56 (inactive) in assay [13]; -0.567 (inactive) in assay [14].

With `CC(C)C(=C=CC[C@H](O)c1cccc(OCCO)c1)CCO`, the composite z-score is -0.0157 in assay [1]; -0.374 in assay [2]; 0.107 in [3]; -1 in [4]; 0.277 in assay [5]; 0.138 in assay [6]. Moreover, the composite z-score in the assay on Lefty1 is 0.67; in [8] it was 0.108; in assay [10] it was 0.299; in assay [15] it was -0.669; in assay [16] it was -0.224; with Torsin-1A (Homo sapiens) [17], -0.513. The composite z-score was determined as 0.15 with Torsin-1A (Homo sapiens) [18] and 0.688 in [19]. For the same molecule, the z-score is 0.346 in [7]; 0.371 (inactive) in [9]; -1.25 (inactive) in [11]; -0.461 (inactive) in [12]; 6.6 (inactive) in assay [13]; -0.253 (inactive) in assay [14].

With `COc1ccc(C(=O)Nc2cccc(CN3C(=O)[C@]4(O[C@H](CCn5cc([C@H](O)c6ccccc6)nn5)[C@@H]([Si](C)(C)c5ccc(OC)cc5)[C@@H]4C)c4ccccc43)c2)cc1`, the composite z-score in assay [1] was 1.07; in [2], 0.514; in [3], 0.31; in assay [4], 0.242; in assay [5] it was 1.19; in assay [6] it was 0.348. In addition, the composite z-score was 0.752 in the assay with Lefty1; 0.12 in assay [8]; 0.194 in assay [10]; 0.192 in [15]; -0.183 in assay [16]; 0.0107 with Torsin-1A (Homo sapiens) [17]. Moreover, the composite z-score came out at 0.205 with Torsin-1A (Homo sapiens) [18] and 1.69 in assay [19]. Moreover, the z-score is 0.456 in assay [7]; 0.889 (inactive) in assay [9]; -7.81 (inactive) in assay [11]; -0.568 (inactive) in assay [12]; -0.36 (inactive) in assay [13]; -0.413 (inactive) in assay [14].
